The source of these data is PubChem BioAssay (NCATS).

Results filed as inconclusive are left out. Calls of active or inactive are those of the source. Calls come from the whole dose curve; as a rule, active = well fitted activation curve with a large enough effect; inconclusive = small, poorly fitted or top-dose-only effect; inactive = flat fitted curve, though single readings scatter.
Potency is the fitted concentration of half-maximal effect.

A short description of the assay: Validation screen for small molecules that induce DNA re-replication in MCF 10A normal breast cells (AID 463097). For re-replication induction: 0% is about no effect. Note: nearly all actives have a fitted effect of over 60% in size. The following applies: MCF 10A cells, DNA re-replication phenotype imaging; series mostly up to 46.1 µM; re-replication induction: at the top concentration. An excerpt: NIH Molecular Libraries Probe Production Network [MLPCN]
NIH Chemical Genomics Center [NCGC]
Assay Provider: Melvin DePamphilis, NICHD, NIH
Eukaryotic cells normally restrict genome duplication to once per cell division. When this process is aberrant, DNA re-replication occurs when cells reinitiate DNA replication before the first round of replication is complete. DNA re-replication induces the DNA damage response, arrests cell proliferation, and triggers apoptosis. The cell cycle components cyclin A, Cdt-1, Cdc6 and geminin are critical regulators of this process and their misregulation results in DNA re-replication in normal and cancer cells. To identify compounds that induce re-replication in normal cells, an image-based assay was used to measure DNA content of nuclei, as detected by the fluorescent DNA binding dye, Hoechst. Cell nuclei were imaged by a fluorescence scanning plate imager and compounds that induce DNA re-replication were identified by the increase of nuclei with elevated fluorescence intensity.
For screening, 250 cells in 5 uL/well were dispensed into black clear 1536-well plates (Aurora) using a solenoid-based dispenser. Following transfer of 23 nL compound or DMSO vehicle by a pin tool, the plates were incubated 48 hr at 37 C and 5% CO2. After addition of 1 uL/well Hoescht stain, the plates were incubated 40 min at 37 C, 5% CO2 and total intensity of fluorescent objects (nuclei) were enumerated by an Acumen Explorer Ex3 (TTP LabTech) fluorescence scanning plate imager (405 nm excitation, 500-530 nm emission).
Keywords: NIH Roadmap, MLPCN, MLI, MLSMR, qHTS, NCGC, DNA replication, cancer
On to `NC(=O)c1cccc(N)c1`, for which the “re-replication induction” value was -2.24% (inactive).
As for `CCCCS(=N)(=O)CCC(N)C(=O)O` (stereo unspecified), the “re-replication induction” value was -0.284% (inactive).
In the case of `Nc1nc(N)c2nc(CNc3ccc(C(=O)NC(CCC(=O)O)C(=O)O)cc3)cnc2n1` (stereo unspecified), the “re-replication induction” value is -15.3% (inactive).
In the case of `O=C(O)C1CCCN(CCC=C(c2ccccc2)c2ccccc2)C1` (stereo unspecified), the “re-replication induction” value was 0.353% (inactive).
For `OCc1ccc(-c2nn(Cc3ccccc3)c3ccccc23)o1`, the Potency is 12.6 µM (active).
For `CC(C)(C)NC(=O)[C@H]1CC[C@H]2[C@@H]3CC[C@H]4NC(=O)C=C[C@]4(C)[C@H]3CC[C@]12C`, the “re-replication induction” value was -3.54% (inactive).
Still for that read-out and setting: for `CC(C)NCC(O)c1ccc(NS(C)(=O)=O)cc1` (stereo unspecified) the value was -6.97% (inactive); for `CCN(CC)CC#CCOC(=O)C(O)(c1ccccc1)C1CCCCC1` (stereo unspecified), 9.23% (inactive).
Still for that read-out and setting: for `CC(=O)[C@H]1CC[C@H]2[C@@H]3CCC4=CC(=O)CC[C@]4(C)[C@H]3CC[C@]12C` the value was -4.48% (inactive); for `CCN1CCCC1CNC(=O)c1cc(S(N)(=O)=O)ccc1OC` (stereo unspecified), 4.85% (inactive).
For the compound `CC1=C(C(=O)O)N2C(=O)[C@@H](NC(=O)C(N)c3ccccc3)[C@H]2SC1` (stereo partly specified), the “re-replication induction” value was 2.14% (inactive).
